According to article PMC4552634, “A New Set of Chemical Starting Points with Plasmodium falciparum Transmission-Blocking Potential for Antimalarial Drug Discovery” (PLoS ONE, 2015):
Read-outs that look alike come from different tables or passages of the source. In all, about 13,000 compounds went through this assay and about 3,200 (25%) showed an effect of 50% or more. The list shows a part of the results.

System: P. falciparum stage V gametocytes
Design: BacTiter-Glo ATP luminescence viability of purified stage V gametocytes in 384-well plates, per cent inhibition versus DMSO
Conditions: 48 h, 5 µM, inhibitor

SMILES | % Inhibition | % Inhibition (% Inhibition)
CCCCN=C(N)c1ccc(OCCCCCOc2ccc(C(N)=NCCCC)cc2)cc1 [TCMDC-137617] | 33.37% | 
CC(Cc1ccc(OCCN2CCN(c3cccc(Cl)c3)CC2)cc1)NCC(O)c1cccc(Cl)c1 (stereo not drawn) [TCMDC-131533] | 18.65% | 
Oc1ccc(CCNc2nc(NCCCOc3ccccc3-c3ccc(C(F)(F)F)cc3)nc(N3CCNCC3)n2)cc1 [TCMDC-134139] | 56.06% | 
COc1ccc(C=NNc2nc(-c3ccccc3)cc(=O)[nH]2)cc1OC [TCMDC-124217] | 8.014% | 
O=C(Nc1cccc(-c2ccc(-c3nc4ccc(C(F)(F)F)cc4[nH]3)cc2)c1)c1ccncc1 [TCMDC-136967] | -31.79% | 
FC(F)(F)c1ccc2nc(-c3cccc(-c4cccc(CN5CCN(c6ccncc6)CC5)c4)c3)[nH]c2c1 [TCMDC-132911] | -29.28% | 
COc1cccc(NC(=O)Cn2c(C)c(C(=O)C(F)(F)F)c3ccccc32)c1 [TCMDC-123800] | 60.17% | 
c1ccc(-c2cc(NCc3cccc4ccccc34)c3[nH]ncc3n2)cc1 [TCMDC-139455] | 76.18% | 
COc1ccc(-c2cccc(NC(=O)c3cccc(C#N)c3)c2)cc1CN(C)CCN(C)C [TCMDC-133339] | 13.46% | 
O=C(NCc1cccc(C(F)(F)F)c1)C1CCCN(C(=O)c2ccc(O)c(-c3ccc(Cl)c(Cl)c3)c2)C1 (stereo not drawn) [TCMDC-140885] | 20.85% | 
CC(Cc1ccc(C(=O)Nc2ccc(CC(C)NCCc3cccc(Cl)c3)cc2)cc1)NCCc1ccc(C(F)(F)F)cc1 (stereo not drawn) [TCMDC-139790] | 137.5% | 
COc1ccc2nccc([C@@H](O)CN3CCC(NCc4nc5ccccc5s4)CC3)c2c1 [TCMDC-140790] | -20.83% | 
O=C(NCC1CCN(Cc2cccc(F)c2)C1)c1cc(-c2cccc(C(F)(F)F)c2)cs1 (stereo not drawn) [TCMDC-134480] | 4.488% | 
CCC1CN2CCc3c([nH]c4ccccc34)[C@@H]2C[C@@H]1CC1NCCc2cc(OC)c(OC)cc21 (stereo partly drawn) [TCMDC-142008] |  | -47.66%
CN1CCCC1CNS(=O)(=O)c1ccc(C(=O)NCC2CC2)cc1 (stereo not drawn) [TCMDC-133683] | 0.07982% | 
CN(CCCNCc1cccc2ccccc12)CCCNCc1cccc2ccccc12 [TCMDC-137905] | 108.9% | 
Nc1nc(N)c2cc3ccc(OCc4ccccc4)cc3nc2n1 [TCMDC-137967] | 109.1% | 
Cl.Nc1ccnc2ccc(OCCCCCCc3ccccc3)cc12 [TCMDC-139072] | -2.454% | 
NC(N)=NC(=O)Nc1cc(F)c(Cl)c(Br)c1 [TCMDC-137510] | -16.64% | 
COc1ccc(-c2cccc(NC(=O)c3ccc(C#N)cc3)c2)cc1CN1CCCC1 [TCMDC-132611] | 11.39% | 
CCC(CN1C(=O)C(c2ccccc2)(c2ccccc2)N=C1N)c1ccccc1 (stereo not drawn) [TCMDC-136879] | 66.04% | 
Cc1nc2nc(N)nc(N)c2c(C)c1Cc1cccc(C(N)=O)c1 [TCMDC-137643] | 17.6% | 

SMILES | % Inhibition | % Inhibition (% Inhibition)
O=C1Nc2cccc3c2C1(CCCCN1CCC(c2c(-c4ccc(F)cc4)[nH]c4ccccc24)CC1)CCC3 (stereo not drawn) [TCMDC-140656] | 74.07% | 
O=C(Nc1cccc(-c2nn3ccccc3c2-c2ccnc(Nc3ccc(-c4cc[nH]n4)cc3)n2)c1)c1c(F)cccc1F [TCMDC-135915] | -3.577% | 
CC1CCCN(S(=O)(=O)c2ccc(NC(=O)c3cc(-c4ccccc4O)n[nH]3)cc2)C1 (stereo not drawn) [TCMDC-125194] | -32.46% | 
CC1(C)N=C(N)NC(Nc2ccc(Cl)cc2)=N1 [TCMDC-124268] | 26.51% | 
Cc1ccc(NC(=O)c2ccc(NCCCN(C)Cc3ccccc3)c([N+](=O)[O-])c2)cc1F [TCMDC-125686] | 12.99% | 
CN1CCN(c2cc3c(cc2Cl)CCN3C(=O)Nc2ccc(NC(=O)c3ccc(C(F)(F)F)cc3)cc2)CC1 [TCMDC-139270] | -10.1% | 
CCOC(=O)c1c(NC(=O)c2ccccc2)sc2c(O)c(CN(CC)CC)ccc12 [TCMDC-124066] | -13.75% | 
CCOC(=O)C1CCN(CCCNC(=O)/C(=C/C=C/c2cc3cc(Cl)c(Cl)cc3[nH]2)OC)CC1 [TCMDC-139356] | -1.751% | 
COc1ccc2ccc(F)c(CC(=O)N3CCOC(CNCc4cccc(-c5ccsc5)n4)C3)c2n1 (stereo not drawn) [TCMDC-135027] | 10.39% | 
Nc1cccc(CNCc2cccc(-c3ccc(-c4nc5ccccc5[nH]4)cc3)c2)c1.O=C(O)C(F)(F)F [TCMDC-132940] | -44.43% | 
Cc1nc2ccc3ccc(CNc4ccc(C(=O)CC(CCC(=O)O)C(=O)O)cc4)cc3c2c(=O)[nH]1 (stereo not drawn) [TCMDC-137855] | 12.05% | 
COc1ccccc1NC(=O)Nc1ccc(-c2cccc(-c3nc4ccccc4[nH]3)c2)cc1 [TCMDC-133206] | 15.44% | 
CCOC(=O)C1=C(C)N=c2sc(=Cc3ccccc3O)c(=O)n2C1c1ccc(OC)c2ccccc12 (stereo not drawn) [TCMDC-124109] | 14.77% | 
COc1ccc(C(C(=O)NC2CCN(C[C@H](O)c3ccnc4ccc(OC)cc34)CC2)N2CCc3ccccc3C2)cc1 (stereo partly drawn) [TCMDC-140986] | 7.291% | 
CCn1c(SCc2ccccc2)nc2c1c(=O)[nH]c(=O)n2C [TCMDC-125734] | -6.834% | 
Cc1ccc(Nc2nc(C)cc(N3CCN(CCc4ccccc4)CC3)n2)cc1 [TCMDC-134023] | -10.5% | 
NC(=O)c1cccc(C(=O)Nc2cccc(-c3ccc(-c4nc5ccc(C(F)(F)F)cc5[nH]4)cc3)c2)c1 [TCMDC-132202] | -50.53% | 
COc1cc(N(Cc2ccc(F)cc2)C(=O)c2ccc(-c3ccccc3)cc2)ccc1OCCN1CCCC1 [TCMDC-140662] | 28.65% | 
CCCCCCN1CCCN(Cc2ccc(C(=O)Nc3ccc(C(C)C)cc3)cc2)CC1 [TCMDC-136423] | 90.22% | 
O=C(NC1CCN(CCN2CCc3ccccc3CC2)CC1)c1ccc(-c2ccc(C(F)(F)F)cc2)cc1 [TCMDC-138831] | -7.885% | 
OCC(CO)(CO)NCc1ccc2c3c(cccc13)-c1ccccc1-2 [TCMDC-137877] | -8.777% | 
C=CCc1cc(Br)ccc1OCCCOc1c(N)nc(N)nc1N [TCMDC-131367] | 16.05% | 

SMILES | % Inhibition | % Inhibition (% Inhibition)
CC(C)n1cc(CN2CCCC(C(=O)Nc3cccc(-c4cc5ccccc5[nH]4)c3)C2)cn1 (stereo not drawn) [TCMDC-124681] | -62.3% | 
CCNc1cc(C(=O)N[C@@H](Cc2ccccc2)[C@H](O)CNC2C3CC4CC(C3)CC2C4)cc(N2CCCCS2(=O)=O)c1 (stereo partly drawn) [TCMDC-135424] | 38.6% | 
O=C(NC1CCN(Cc2ccccc2O)C1)c1ccc(-c2ccccc2)cc1 (stereo not drawn) [TCMDC-141747] | 74.99% | 
Cc1cccc2nc(-c3ccc(-c4ccc(CNCc5ccc(CN)cc5)cc4)s3)[nH]c12 [TCMDC-132809] | 97.61% | 
Cc1ccc(C(=O)Nc2cccc(-c3ccc(N4CCN(C)CC4)nn3)c2)cc1[N+](=O)[O-] [TCMDC-124931] | 60.61% | 
O=C(NCC1CCC1)c1cnc(Nc2cccc(Cl)c2)nc1N1CCC1 [TCMDC-135363] | 5.577% | 
Cc1cccc2[nH]c(-c3cccc(-c4cccc(NC(=O)COc5ccccc5C(N)=O)c4)c3)nc12 [TCMDC-132130] | 45.07% | 
COc1ccc2nccc([C@@H](O)CN3CCC(NCC(O)Cc4ccccc4)CC3)c2c1 (stereo partly drawn) [TCMDC-140702] | 11.24% | 
Cc1cccc2[nH]c(-c3ccc(-c4ccc(NC(=O)NCc5cccc(F)c5)cc4)cc3)nc12 [TCMDC-133294] | -5.117% | 
COc1ccc2nccc([C@@H](O)CN3CCC(NC(=O)c4ccc5cc[nH]c5c4)CC3)c2c1 [TCMDC-140743] | -6.563% | 
Cc1cccc2[nH]c(-c3cccc(-c4cccc(CN5CCCC5CN)c4)c3)nc12 (stereo not drawn) [TCMDC-132989] | 49.36% | 
CCCN(CCC)c1nn2c(=O)c(C(=O)N3CCN(Cc4ccccc4)CC3)cnc2s1 [TCMDC-125272] | -5.242% | 
CCCCCCCCc1c(C)[nH]c(C)c(Br)c1=O [TCMDC-137437] | 29.73% | 
N#Cc1ccc(-c2ccc(C(=O)Nc3ccc4c(c3)CCN(C3CCC3)CC4)nc2)cn1 [TCMDC-136030] | 49.39% | 
COc1ccc(CN(C)CCCOc2ccc(NC(=O)C=Cc3ccc(C(C)(C)C)cc3)cc2)cc1OC [TCMDC-138277] | -85.5% | 
CC(=NNC(=S)NC(C)(C)C)c1ccccn1 [TCMDC-137783] | 15.81% | 
O=C(Nc1cc(F)cc(F)c1)NC1CCN(CCCCCNC(=O)C2CC2c2ccc(Cl)c(Cl)c2)CC1 (stereo not drawn) [TCMDC-136252] | 75.57% | 
C=CCn1c(C)cc(C(=O)COc2ccc(S(=O)(=O)N3CCOCC3)cc2[N+](=O)[O-])c1C [TCMDC-124326] | 33.1% | 
COc1cccc(CNc2ncc(-c3ccsc3)c(-c3nccs3)n2)c1 [TCMDC-125375] | 51.63% | 
CCCCCCCCOc1c(OCC)cc(Cc2cnc(N)nc2N)cc1OCC [TCMDC-137175] | -7.172% | 
O=C(/C=C/c1ccc(Cl)c(Cl)c1)NCc1ccc(CN2CCC(c3c[nH]c4ccccc34)CC2)cc1 [TCMDC-139405] | -66.38% | 
CCNc1cc(C(=O)N[C@@H](Cc2ccccc2)[C@H](O)CNC2CC3CCC2C3)cc(N2CCCCS2(=O)=O)c1 (stereo partly drawn) [TCMDC-135107] | 91.01% | 
